KKLEB cytotox: counter-screen for CF NF-kB inhibitors: cytotoxicity. 360,000 tested, 0.36% active. activity change (cytotoxicity), % at 5 µM. KKLEB CF airway cells viability, ATPlite luminescence, overnight; stronger effect = lower value; cells stimulated with P. aeruginosa culture filtrate;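 active = corrected activity change at or below -50% at 5 µM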
Shn3 3UTR inh: reduces Shn3 3'UTR luciferase signal in osteoblasts; Clone20 osteoblast Shn3 3'UTR firefly luciferase, 24 h; inhibition, % at 12.5 µM; 360,000 tested, 0.52% active;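 active = mean inhibition of at least 75% with every replicate also reaching 75%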
CF NFkB block: inhibitors of cystic fibrosis induced NF-kB. KKLEB NF-kB-GFP reporter, PAF-induced, GFP fluorescence overnight. inhibition, % at 5 µM. 360,000 tested, 0.86% active;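 active = at least 50% inhibition at 5 µM, scaled per plate between neutral and stimulator controls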;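 note: PAF is a Pseudomonas aeruginosa culture filtrate used as stimulus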
HIF-2a inh: inhibitors of HIF-2a | 786-0 RCC cells HIF-2a reporter, luciferase luminescence, overnight | inhibition, % at 18.8 µM | 360,000 tested, 0.72% active;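 active = inhibition of the luminescence signal of 40% or more relative to plate controls, in a single-dose primary screen at 18.75 µM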
Peg3 promoter: Peg3 promoter activity inhibition. 360,000 tested, 1.7% active. AID 588405. HeLa PEG-Prom luciferase reporter, luminescence, overnight. inhibition, % at 20 µM;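 active = inhibition of at least 50% at 20 µM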
MITF TRPM1 inh: MITF TRPM1 promoter inhibition in SK-MEL-5 cells | SK-MEL-5 TRPM1 promoter luciferase, 24 h | inhibition, % at 12.5 µM | 330,000 tested, 0.83% active;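 active = mean inhibition across replicates of 60% or more, whatever share of single replicates reaches that level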
Mdm2 MdmX conf: confirmation of inhibitors of human Mdm2/MdmX interaction, set 2 | shares compounds with HIF-2a inh | SaOS-2 split-luciferase Mdm2/MdmX complementation, luminescence | inhibition, % at 8 µM | 740 tested, 99% active | AID 504601;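 active = mean inhibition of the luminescence signal across two replicates at or above 26 percent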
Target sequence (O15151 whole entry, looked up): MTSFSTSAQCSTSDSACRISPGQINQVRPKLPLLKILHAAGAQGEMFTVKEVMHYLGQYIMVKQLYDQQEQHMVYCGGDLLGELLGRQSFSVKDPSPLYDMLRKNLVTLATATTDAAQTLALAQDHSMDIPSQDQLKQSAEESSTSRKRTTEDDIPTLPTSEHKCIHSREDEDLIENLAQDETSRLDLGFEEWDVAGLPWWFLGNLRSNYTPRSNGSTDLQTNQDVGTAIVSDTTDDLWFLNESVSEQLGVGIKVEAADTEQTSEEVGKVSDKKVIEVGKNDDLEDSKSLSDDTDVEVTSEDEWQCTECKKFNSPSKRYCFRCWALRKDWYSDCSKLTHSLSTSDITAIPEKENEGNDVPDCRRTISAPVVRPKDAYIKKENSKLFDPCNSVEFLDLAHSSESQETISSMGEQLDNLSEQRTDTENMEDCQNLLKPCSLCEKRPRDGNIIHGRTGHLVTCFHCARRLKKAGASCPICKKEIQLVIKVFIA
Target sequence (Q00987 whole entry, looked up): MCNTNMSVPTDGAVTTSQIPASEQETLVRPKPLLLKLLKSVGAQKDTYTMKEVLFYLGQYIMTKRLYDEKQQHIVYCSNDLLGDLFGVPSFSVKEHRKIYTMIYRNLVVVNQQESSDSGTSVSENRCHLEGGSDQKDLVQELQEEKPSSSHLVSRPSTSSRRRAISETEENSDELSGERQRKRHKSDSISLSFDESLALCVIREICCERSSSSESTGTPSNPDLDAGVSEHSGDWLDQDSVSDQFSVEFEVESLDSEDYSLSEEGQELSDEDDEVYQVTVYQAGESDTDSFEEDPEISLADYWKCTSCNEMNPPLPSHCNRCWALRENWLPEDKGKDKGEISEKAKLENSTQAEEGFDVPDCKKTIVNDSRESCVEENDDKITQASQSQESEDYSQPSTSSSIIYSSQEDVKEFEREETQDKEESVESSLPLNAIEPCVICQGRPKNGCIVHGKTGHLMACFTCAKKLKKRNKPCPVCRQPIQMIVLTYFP
HIF-2a inh conf: HIF-2a inhibition, single concentration confirmation; shares compounds with HIF-2a inh; 786-0 RCC cells, HIF-2a luciferase reporter luminescence, overnight; inhibition, % at 18.8 µM; 1,800 tested, 56% active; AID 651580;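 active = mean inhibition across four replicates of at least 40 percent at the single tested concentration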
HIF-1a counter: counter-screen for HIF-2a inhibitors: HIF-1a inhibition in MiaPaCa-2 cells | shares compounds with HIF-2a inh | MiaPaCa-2 HIF-1a luciferase reporter, desferoxamine, overnight | inhibition, % at 18.8 µM | 1,800 tested, 72% active | AID 651589;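 active = mean inhibition of the reporter signal across four replicates at the single tested dose of 50% or more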
Of the large screens only hits and unclear results are named; the others gave an inactive call (follow-up assays come after a bar, where shown). A selection: hits, their analogues and other compounds. The true share with any hit is near 2.8%.

CCc1ccc(C(O)c2ncc(-c3ccccc3F)[nH]2)cc1 (stereo not given)	none (no result: MITF TRPM1 inh)
CCOC(=O)c1sc(NC(=O)c2cc3c(s2)CCC(C)C3)nc1C (stereo not given)	HIF-2a inh 48, MITF TRPM1 inh 72 | HIF-2a inh conf 45 | HIF-1a counter inactive
COc1ccc2cc(CNCCOCCOCCNCc3ccc4cc(OC)ccc4c3)ccc2c1	Shn3 3UTR inh 96.2, HIF-2a inh 88.3, Peg3 promoter 108.6, MITF TRPM1 inh 91.4 | HIF-2a inh conf inactive | HIF-1a counter inactive
Cc1ccc(N(C(=O)CNC(=O)c2cccs2)C(C(=O)NC2CCCC2)c2ccncc2)cc1 (stereo not given)	none (no result: MITF TRPM1 inh)
Cc1ccc(C(=O)N/N=C\c2ccc([N+](=O)[O-])s2)cn1	HIF-2a inh 63, MITF TRPM1 inh 109 | HIF-2a inh conf 56 | HIF-1a counter 56
Cc1nc2cc(-c3cccc(F)c3)nn2c(C)c1CCC(=O)NC(C)CCc1ccco1 (stereo not given)	HIF-2a inh 73.5 | HIF-2a inh conf 81.7 | HIF-1a counter 72.2
Cc1ccc(C(=O)NCCc2ccncc2)cc1	none
COc1ccccc1/C=C1\SC(=S)N(CCC(=O)N2CCN(C)CC2)C1=O	none
CC(=O)Nc1cccc(-c2cc(N3CCN(CCO)CC3)n3nccc3n2)c1	none (no result: MITF TRPM1 inh)
COC(=O)C1=C(C)N(Cc2ccccc2)C(=S)N[C@H]1c1cccc(C(F)(F)F)c1	none
CC1C/C(=C/c2ccccn2)C(=O)/C(=C/c2ccccn2)C1 (stereo not given)	KKLEB cytotox -62.3, Shn3 3UTR inh 94.9, CF NFkB block 85.7, HIF-2a inh 93.9, Peg3 promoter 100.3, MITF TRPM1 inh 100.5 | Mdm2 MdmX conf 102.7
COc1cccc(C(=O)Nc2ccc(-c3nc4ccccc4o3)c(O)c2)c1	none
CNC(=O)NC(=O)C(C)OC(=O)CCCSc1nc2ccccc2s1 (stereo not given)	HIF-2a inh 70.9 | HIF-2a inh conf 83.8 | HIF-1a counter 63.3
Cc1cccc(NC(=S)NNc2ncc(C(F)(F)F)cc2Cl)c1	HIF-2a inh 50 | HIF-2a inh conf 57 | HIF-1a counter inactive
O=C(COc1ccc2ccccc2c1)NCC1CCCO1 (stereo not given)	none
CCOc1ccc(-c2cc(C(=O)N3CCCC3)c3ccccc3n2)cc1	none
CC(C)C(=O)N1CCN(c2ccc(NC(=O)c3ccc([N+](=O)[O-])o3)cc2)CC1	CF NFkB block 90, HIF-2a inh 89, Peg3 promoter 112, MITF TRPM1 inh 92 | HIF-2a inh conf 54 | HIF-1a counter 98
Cc1cc(O)c(C(=O)/C=C/c2cccc([N+](=O)[O-])c2)c(=O)o1	none (no result: Shn3 3UTR inh)
O=c1c2ccccc2nc(/C=C/c2ccc([N+](=O)[O-])cc2)n1CCCO	none
CCCCCCCCC[n+]1cccc2c3ccccc3ccc21	Shn3 3UTR inh 89, Peg3 promoter 113, MITF TRPM1 inh 93 | Mdm2 MdmX conf 101
COc1ccc(-c2cnc3c(NC(C)=O)cc(-c4ccc(C(=O)N5CCOCC5)cc4)cn23)cc1OC	HIF-2a inh 41 (no result: MITF TRPM1 inh) | HIF-2a inh conf inactive | HIF-1a counter inactive
O=C(COc1ccccc1[N+](=O)[O-])Nc1ccc2c(c1)OCO2	none
O=C(O)c1cc(N/N=C/c2ccc3c(c2)OCCO3)ccc1Cl	HIF-2a inh 61.6, MITF TRPM1 inh 82.4 | HIF-2a inh conf 79.9 | HIF-1a counter inactive
COc1ccc(CNC(=O)CCc2c(C)nc3cc(-c4ccccc4OC)nn3c2C)cc1	HIF-2a inh 49.4 | HIF-2a inh conf 58.4 | HIF-1a counter inactive
Cn1nnnc1N=N/C(=N/Nc1ccccc1)c1ccccc1	Peg3 promoter 52.1 | Mdm2 MdmX conf 91.0
O=C(Nc1ccc(Cl)cc1)Nc1nnc(SCc2ccc(Cl)cc2)s1	none
C=C1C(=O)O[C@@H]2C[C@@H](C)[C@@H]3C=CC(=O)[C@@]3(C)[C@@H](OC(C)=O)[C@H]12	none (no result: KKLEB cytotox, Shn3 3UTR inh, CF NFkB block, HIF-2a inh, Peg3 promoter, MITF TRPM1 inh) | Mdm2 MdmX conf 102
O=C1C=C(Nc2ccc(O)cc2)C(=O)c2ccccc21	none
Cc1cc(C)c(C#N)c(SCc2nnc(-c3ccccc3)o2)n1	HIF-2a inh 66.6, MITF TRPM1 inh 76.5 | HIF-2a inh conf 75.8 | HIF-1a counter 82.0
CN(C)CCNC(=O)/C(=C/c1ccc(-c2cccc([N+](=O)[O-])c2)o1)NC(=O)c1ccccc1	none
CCc1nnc(NC(=O)c2nc(S(=O)(=O)Cc3cccc(C)c3)ncc2Cl)s1	KKLEB cytotox -89.7, Shn3 3UTR inh 96.8, CF NFkB block 89.7, HIF-2a inh 84.6, Peg3 promoter 108.6, MITF TRPM1 inh 75.7 | Mdm2 MdmX conf 102.7
Cc1cc(C)nc(SCc2ccc(C(=O)NNC(=O)Nc3cccc(Cl)c3)cc2)n1	HIF-2a inh 90, Peg3 promoter 75 | HIF-2a inh conf 50 | HIF-1a counter 105
CCOc1cc(N2CCOCC2)c(OCC)cc1NC(=O)c1ccc(OC(C)C)cc1	none
Cc1cc(C)c(C#N)c(Sc2nc(C)c([N+](=O)[O-])c(C)c2C#N)n1	HIF-2a inh 90, Peg3 promoter 98 (no result: MITF TRPM1 inh) | HIF-2a inh conf inactive | HIF-1a counter inactive
CCN1CCN(Cc2ccc(NC(=O)c3cc(NC(=O)c4ccc5n[nH]nc5c4)cc(OC)c3)cc2C(F)(F)F)CC1	none
CCOC(=O)C1=C(C)N(CCCC(=O)O)C(=O)NC1c1ccccc1 (stereo not given)	none
O=C(N/N=C/c1coc2ccc(Cl)cc2c1=O)c1ccncc1	none
C(=C\c1ccccn1)/c1ccccn1	none
CN(C(=S)NC(=O)c1ccccc1)C1CCCCC1	HIF-2a inh 50 | HIF-2a inh conf inactive | HIF-1a counter inactive

High-throughput results deposited in PubChem BioAssay by several laboratories.
